Bioassay records deposited in PubChem by National Center for Advancing Translational Sciences (NCATS).
In the library only some 18% were active in any assay of this set; here they are far more common.
RORgamma inh = qHTS for inhibitors of ROR gamma transcriptional activity | Drosophila S2 Gal4-RORgamma UAS-luciferase reporter, 20 h | actives 5.4% (n = 310,000) | Potency, µM (highest dose often 53.6 µM), inactives show at the highest dose activity change, negative = inhibition, hits mostly inhibitors | AID 2551, 2010; note: potency is the fitted concentration of half-maximal effect; nearly all actives have a fitted effect of over 60% in size
Target sequence (P51450 whole entry, looked up, the tested form may be a part): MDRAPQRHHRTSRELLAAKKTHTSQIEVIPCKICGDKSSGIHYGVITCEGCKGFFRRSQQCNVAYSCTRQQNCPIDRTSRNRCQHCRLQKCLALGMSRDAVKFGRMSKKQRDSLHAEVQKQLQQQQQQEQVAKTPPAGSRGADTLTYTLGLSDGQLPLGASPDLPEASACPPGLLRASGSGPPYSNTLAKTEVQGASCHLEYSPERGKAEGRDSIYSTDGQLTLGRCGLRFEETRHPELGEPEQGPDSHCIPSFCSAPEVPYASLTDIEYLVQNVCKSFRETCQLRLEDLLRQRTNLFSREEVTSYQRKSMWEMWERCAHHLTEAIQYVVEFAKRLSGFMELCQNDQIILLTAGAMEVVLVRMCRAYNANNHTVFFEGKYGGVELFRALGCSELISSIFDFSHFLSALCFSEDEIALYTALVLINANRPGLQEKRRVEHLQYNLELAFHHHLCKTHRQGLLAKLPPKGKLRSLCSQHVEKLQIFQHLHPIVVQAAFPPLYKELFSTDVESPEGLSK
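Stably transfected Drosophila Schneider cells are the test system, with ROR gamma fused to Gal4 and luciferase under UAS control; luminescence is read after 20 hr of 700 uM copper sulfate induction at ambient temperature.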
TDP1 cell CPT = qHTS for Inhibitors of human tyrosyl-DNA phosphodiesterase 1 (TDP1): qHTS in cells in presence of CPT; actives 12% (n = 420,000); chicken DT40 Tdp1-/-;hTDP1 cells + 20 nM CPT, ATP luminescence, 48 h; Potency, µM (series often up to 46.2 µM), without a hit: top-dose activity change, negative = growth inhibition, actives largely listed as inhibitors; AID 686979, 2013; note: potency is the fitted concentration of half-maximal effect; nearly all actives have a fitted effect of over 55% in size
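Chicken DT40 Tdp1-/- cells stably complemented with human TDP1 were seeded at 400 cells/well in medium containing 20 nM camptothecin, exposed to pin-transferred compounds, and grown at 37 °C for at least 48 hr. Viability was read as ATP luminescence.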
IL1B secr inh = qHTS for Inhibitors of Inflammasome Signaling: IL-1-beta AlphaLISA Primary Screen | THP-1 LPS/ATP IL-1B secretion, AlphaLISA, 16 h; active compounds read low | activity change, % at 57.5 µM | actives 4.7% (n = 360,000); in the data active = activity change below about -50%; inconclusive = mostly about -30% to -49%
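Secreted IL-1B measured by AlphaLISA bead assay after 16 h compound exposure of THP-1 cells; compounds (final up to 57.5 uM) added 1 h before LPS (250 ng/mL) and ATP (1.25 mM) stimulation; lower signal means less secretion.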
LDHA inh = qHTS assay for inhibitors of human lactate dehydrogenase. L-lactate dehydrogenase A chain (Homo sapiens), P00338. purified LDHA, NADH/diaphorase-resazurin fluorescence; active compounds read low. activity change, % (values are at about 110 or 230 µM). actives 0.15% (n = 480,000); in the data active = activity change below about -30%; inconclusive = mostly about -25% to -30%;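 note: plate controls were DMSO wells for no effect and wells without enzyme for full effect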
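Human LDH5 (2 nM) was incubated with 0.06 mM NADH and 0.2 mM pyruvate for 5 min at room temperature in Tris pH 7.4. Remaining NADH was coupled through diaphorase/resazurin, and resorufin fluorescence was read at 0 and 20 min.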
TDP1 cell noCPT = qHTS for Inhibitors of human tyrosyl-DNA phosphodiesterase 1 (TDP1): qHTS in cells in absence of CPT; actives 15% (n = 420,000); Potency, µM (top dose mostly 46.2 µM), inactives show at the top dose activity change, negative = growth inhibition, usual class: inhibitors; DT40 Tdp1-/- hTDP1 cells, no CPT, ATP luminescence, 48 h; note: potency is the fitted concentration of half-maximal effect; nearly all actives have a fitted effect of over 55% in size
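No-CPT arm: Tdp1-/-;hTDP1 DT40 cells (400/well) plus compounds, incubated ≥48 hr at 37 °C. Readout CellTiter-Glo luminescence.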
VP16 counter = VP16 counterscreen qHTS for inhibitors of ROR gamma transcriptional activity; Drosophila S2 Gal4-VP16 UAS-luciferase, luminescence, 20 h; Potency, µM (series often up to 53.6 µM), for the others: at the highest dose activity, negative = inhibition, hits mostly inhibitors; actives 3.5% (n = 310,000); AID 2546, 2010;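 note: Gal4-VP16 expression switched on by copper sulfate through the metallothionein promoter; potency is the fitted concentration of half-maximal effect; nearly all actives have a fitted effect of over 50% in size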
Numbers without * were called inactive; i = inactive; ? = inconclusive; / = no result shown; [ ] = another dose, or the depositor's remark. Unless noted, calls come from the whole dose curve; as a rule, active = well fitted curve in the direction sought with a large enough effect; inconclusive = small, poorly fitted or top-dose-only effect, or another doubt; inactive = no such curve, though single readings can be large; an effect the other way counts as inactive or inconclusive. Unless noted, % is set by controls: 0 for no effect and ±100 for the full control effect.

SMILES	RORgamma inh	TDP1 cell CPT	IL1B secr inh	LDHA inh	TDP1 cell noCPT	VP16 counter
CC(=O)Nc1cccc(-c2cc(NC(C)=O)c3ncc(-c4ccc(C(C)=O)cc4)n3c2)c1	/	5.17µM*	0.0	-1.1	7.31µM*	/
CCCNc1c(NC(=O)NCC(C)C)c(=O)oc2ccccc12	/	/	/	0.4	/	/
CC(C)C(N)c1csc(Nc2ccc(C(=O)N(C)Cc3ccccc3)cn2)n1 (stereo not given)	/	?	0.0	-6.3	?	/
O=C(NC(=S)N1CCCCC1c1cccnc1)c1ccc(Br)cc1 (stereo not given)	0.501µM*	?	-7.3	-5.0	-2.9%	1.26µM*
COc1ccc(C(C)=O)cc1CSc1nc(NCCc2ccccc2)c2ccccc2n1	/	18.4µM*	/	-7.4	10.3µM*	/
CCOC(=O)C1CCN(C(=O)c2cc3cc(OCC)ccc3n2C)CC1	/	/	/	-8.0	/	/
Cc1cccc(-c2noc(-c3ccc(NCc4ccco4)c([N+](=O)[O-])c3)n2)c1	/	-25.9%	/	-5.9	?	/
O=C(NC(c1ccc(F)cc1)c1ccc2ccccc2n1)C1CCN(CCOc2ccc(Cl)cc2Cl)CC1 (stereo not given)	/	16.4µM*	?	-2.3	?	/
Cc1cc(N=Nc2c(O)c3ccccc3[nH]c2=O)ccc1N=Nc1ccc(C(=O)N(C)C)cc1	-17.8%	10.3µM*	25.9	-1.2	7.31µM*	-10.7%
CCc1ccc(NC(=O)Nc2ccon2)cc1	14.5%	?	?	-2.9	-23.3%	-12.2%
COc1cc(C(=O)Nc2ccc3oc(=O)ccc3c2)ccc1OC(F)F	/	/	/	-1.6	/	/
CCCCOc1ccc(S(=O)(=O)Nc2ccc(-c3ccc(N4CCC(C)CC4)nn3)cc2)cc1	/	11.6µM*	/	-0.1	29.1µM*	/
CC(C)(C)n1nnnc1C(c1cccs1)N(Cc1cccnc1)Cc1ccccc1Cl (stereo not given)	?	?	-11.8	-1.5	18.4µM*	-4.1%[0.365 µM]
Cc1cc(C(F)(F)F)nc(SCC(=O)NC2CCCCC2)n1	-10.9%	-4.6%	-17.3	-7.3	0.5%	7.8%
COc1cc2c(cc1OC)/C(=C/c1ccc(Cl)cc1)C(=O)OC2	-1.4%	?	-80.9*	-2.8	?	4.9%
Cc1cc(C)nc(N2CCC(C(=O)NC3CCCc4ccccc43)CC2)n1 (stereo not given)	-19.0%	-9.8%	0.0	3.4	-7.2%	0.0%
O=C(Nc1cn(-c2ccccc2)nc1-c1ccc(F)cc1)c1ccccc1	1.7%	20.6µM*	10.5	-6.8	18.4µM*	2.7%
O=S(=O)(Nc1nc2ccccc2nc1Nc1ccc2c(c1)OCO2)c1cccc(Cl)c1	/	/	/	4.7	/	/
Cc1ccc(N2C(=O)C3C(C2=O)N2CCCN2C3c2ccccc2)cc1C (stereo not given)	0.9%	1.3%	0.0	-7.3	-6.7%	-8.8%
O=C(NCc1ccc2c(c1)OCCO2)N1CCN(S(=O)(=O)c2ccccc2)CC1	/	/	/	-23.5	/	/
CCNC(=O)NC(=O)CN(C)c1ccccc1F	/	/	/	3.3	/	/
C=CCn1c(C)cc(C(=O)CN2NS(=O)(=O)c3ccccc3C2=O)c1C	?	4.61µM*	87.9	0.5	3.66µM*	?
O=C(C1CCN(S(=O)(=O)c2ccccc2)CC1)N1CCc2ccccc21	-29.4%	-25.3%	i	-9.4	-22.1%	-2.7%
O=C(/C(=N/O)n1cncn1)c1ccccc1Cl	0.8%	9.5%	7.0	-6.8	-0.4%	-0.3%
O=C(NCc1ccco1)C1Cc2c(-c3cccc(F)c3)ccnc2O1 (stereo not given)	/	0.82µM*	16.8	-0.7	1.3µM*	/
SMILES	RORgamma inh	TDP1 cell CPT	IL1B secr inh	LDHA inh	TDP1 cell noCPT	VP16 counter
Cc1ccc(Cl)cc1NC(=O)c1cc(=O)[nH]c2ccc(S(=O)(=O)N3CCOCC3)cc12	/	/	/	-5.3	/	/
COc1ccc(CN2C=C3C(=O)C(C)(OC(=O)C4CCCC4)C(=O)C=C3C=C2c2ccsc2)cc1 (stereo not given)	-5.4%	?	-3.5	7.1	11.6µM*	2.9%
CN(C)C=Nc1ncc2c3ccccc3n(Cc3ccccc3)c2c1C#N	-20.9%	-26.2%	-4.0	1.8	?	5.7%
COc1cc(C#N)ccc1OC(=O)Cc1coc2ccc3ccccc3c12	/	/	/	8.6	/	/
CNC(=S)NNC(=O)C1CCCCC1	/	/	/	-5.8	/	/
CCn1c(Cc2cccc3ccccc23)nnc1SCC(=O)Nc1nccs1	14.1µM*	?	16.5	-1.2	?	?
O=S(=O)(c1ccc2c(c1)CCCC2)N1CCN(c2nc(-c3ccccc3)nc3ccccc23)CC1	/	10µM*	/	2.6	10µM*	/
COC(=O)C(C)Oc1ccc2c(=O)c(-c3ccccc3OC)c(C(F)(F)F)oc2c1 (stereo not given)	/	/	/	0.6	/	/
CCCn1c(C2CCCN2c2nc(-c3cccc(Br)c3)cs2)nc2cc(Cl)c(Cl)cc21 (stereo not given)	2.51µM*	?	-5.6	-1.9	18.4µM*	5.62µM*
COc1ccc(S(=O)(=O)N2CCCCC2)cc1NC(=O)CN(C)C1CCCCC1	-20.5%	?	-70.4*	-0.9	?	23.2%
Nc1cc(C(=O)O)c(N)c2c1C(=O)c1ccccc1C2=O	?	16.4µM*	0.0	5.0	?	?
C/C(=N\NC(=O)c1cc(C)oc1C)c1ccc2ccccc2c1	2.24µM*	?	-13.4	-2.6	?	-29.1%
O=C(NC(NC(=S)Nc1ccccc1O)C(Cl)(Cl)Cl)c1ccco1 (stereo not given)	?	?	-7.9	-3.8	18.4µM*	3.5%
Cc1nc2ccccn2c1C(=O)NNS(=O)(=O)c1ccc(C(C)(C)C)cc1	17.3%	8.2µM*	1.9	5.8	6.51µM*	15.8µM*
